Compound activity as filed in PubChem.
MITF inh: MITF inhibitors, primary screen, biochemical, AlphaScreen, human | inhibition, % at 2.6 µM | AlphaScreen MITF homodimerization, bead proximity signal | 650,000 compounds, 0.91% hits; in the data active = inhibition above about 50%;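 note: 0% = vehicle wells with protein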
GPR151 ag: activators of human GPR151, primary screen, cell-based, PathHunter beta-arrestin, luminescence; PathHunter beta-arrestin GPR151 cells; G-protein coupled receptor 151 (Homo sapiens), Q8TDV0; activation, % at 11.2 µM; 650,000 compounds, 1% hits; in the data active = activation above about 4.9%;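 note: 0% = median of compound wells and 100% = cells with positive control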
Target sequence (Q8TDV0 whole entry, looked up): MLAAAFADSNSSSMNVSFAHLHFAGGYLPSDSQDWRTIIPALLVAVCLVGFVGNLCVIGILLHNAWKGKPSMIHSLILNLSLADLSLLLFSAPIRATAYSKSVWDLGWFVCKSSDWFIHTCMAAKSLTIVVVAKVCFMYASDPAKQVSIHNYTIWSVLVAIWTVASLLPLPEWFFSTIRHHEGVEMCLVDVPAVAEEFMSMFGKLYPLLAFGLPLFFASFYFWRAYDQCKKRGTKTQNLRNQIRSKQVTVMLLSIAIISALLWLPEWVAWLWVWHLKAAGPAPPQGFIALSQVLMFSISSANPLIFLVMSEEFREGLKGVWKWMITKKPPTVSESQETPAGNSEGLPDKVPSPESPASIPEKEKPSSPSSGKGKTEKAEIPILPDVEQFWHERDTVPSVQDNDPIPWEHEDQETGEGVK
TEAD-YAP inh: TEAD-YAP interaction inhibition, primary screen, TEAD-YAP interaction inhibitor project, luminescence, HEK-TIYL cells; inhibition, % at 9.12 µM; 640,000 compounds, 1.4% hits; AID 1259422, 2018; TEAD-Gal4/YAP UAS-luciferase luminescence; in the data active = inhibition above about 32%;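 note: 0% = median of test compound wells and 100% = reference inhibitor wells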
FBW7 act: FBW7 E3 ligase activators, primary screen, biochemical, AlphaScreen, human; F-box/WD repeat-containing protein 7 (Homo sapiens), Q969H0; AlphaScreen FBW7–phospho-cyclin E peptide binding, activator screen; normalized activity (activation), % at 26.1 µM; 650,000 compounds, 0.13% hits; in the data active = normalized activity above about 1.9%;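 note: purified mutant Fbw7 with reduced substrate affinity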
* hit, by the source's call. A selection: hits, their analogues and other compounds. The true share with any hit is near 3.5%.

SMILES	MITF inh	GPR151 ag	TEAD-YAP inh	FBW7 act
CC1=NN2C(=N)/C(=C\c3ccc(SCc4ccco4)o3)C(=O)N=C2S1	11.9	0.1	12.0	-0.5
CC(C)(C)C(=O)Nc1ccnn1C1CCN(Cc2ccccc2OC(F)F)CC1	7.2	0.1	2.1	0.0
COc1ccc(OCC(=O)Nc2ccc(OC)cc2OC)cc1	-3.3	1.3	8.7	-0.1
CCOC(=O)/C(N=Nc1ccc([N+](=O)[O-])cc1)=C(\O)CCl	-9.8	0.8	-10.7	-0.1
CNC(=S)N1CCC(NC(=O)C(Cc2ccc(OC)cc2)NC(C)=O)CC1 (stereo unspecified)	4.8	3.4	-15.5	2.4*
Cc1ccccc1CNC(=O)CN(c1cc(C(F)(F)F)ccc1Cl)S(C)(=O)=O	2.9	0.3	-16.5	-0.2
O=C(O)c1ccc(N2N=C(c3ccccc3)/C(=C/c3ccco3)C2=O)cc1	70.0*	-0.2	0.6	-1.1
Cc1nc(SCc2ccc(CSc3n[nH]c(C)n3)cc2)n[nH]1	5.5	-6.8	82.9*	0.2
Cc1ccc(/C=C2\SC(=S)N(C)C2=O)o1	6.3	1.9	11.9	-0.5
Cc1ccc2nc(NC(=O)c3cccc4ccccc34)sc2c1	14.0	1.3	37.3*	0.0
O=C(N/N=C/c1sc2ccccc2c1O)c1ccc(O)cc1O	36.6	2.8	47.0*	-0.8
COc1cccc(C2=N/C(=C\c3ccc(F)cc3)C(=O)O2)c1	9.3	1.3	0.5	0.1
CC1CC(C)CN(Cn2ncn(C)c2=S)C1 (stereo unspecified)	9.1	1.1	-7.4	-0.2
CN(C)CCCN(C(=O)c1ccc2c(c1)OCCO2)c1nc2c(F)cc(F)cc2s1	15.1	0.0	-27.0	-0.1
N/C(COc1nc(N2CCOCC2)nc(N2CCOCC2)n1)=N/O	3.3	-0.9	2.5	0.0
COc1cc(Nc2ccn3ncc(-c4cccc(C(N)=O)c4)c3n2)cc(OC)c1OC	21.2	-0.6	-16.3	0.5
CCCCC(CC)CNC(=O)C(=O)NCCN1CCOCC1 (stereo unspecified)	-7.7	0.2	15.4	0.1
O=C1c2cccc3cccc(c23)C(=O)N1CCN1CCN(CCc2ccccc2)CC1	18.5	0.0	0.3	-0.1
Cn1c(=O)cc(OCCCC(=O)Nc2ccc(Cl)cn2)c2ccccc21	5.0	0.0	42.7*	-0.1
O=C(CSc1ncccn1)Nc1sc2c(c1C(=O)NCc1ccccc1)CCCC2	9.7	-0.8	-7.2	0.2
CSCCOC(=O)c1[nH]c2c(c1C)C(=O)CC(c1ccccc1)C2 (stereo unspecified)	-1.6	2.1	45.4*	0.1
COc1cc(Nc2nc3c(NCCc4ccc(O)cc4)ncnc3n2C(C)C)cc(OC)c1OC	7.1	2.9	31.9*	0.0
CCCC[n+]1ccccc1/C=C1\Sc2ccccc2N1CC	2.8	0.3	88.7*	-0.3
CCOc1ccc(/C=N/NC(=O)c2cc3ccccc3cc2OC)c(O)c1	-6.1	0.0	9.4	-0.4
CCCCCn1c(SCC(=O)c2ccc(Cl)cc2)nc2cc(C(=O)N3CCC(C(N)=O)CC3)ccc2c1=O	15.3	-1.7	11.7	0.3
SMILES	MITF inh	GPR151 ag	TEAD-YAP inh	FBW7 act
Cc1cccc(-n2ncc3c(N4CCN(c5ccc(Cl)c(Cl)c5)CC4)ncnc32)c1	-1.4	-1.5	3.1	0.0
CCCN1C(=O)C(O)(CC(=O)c2ccc([N+](=O)[O-])cc2)c2cc(Br)ccc21 (stereo unspecified)	9.7	-0.2	50.0*	0.0
CNc1nc(N/N=C/c2ccc(OC)c(OC)c2)nc(Nc2cccc(C(F)(F)F)c2)n1	-0.5	2.4	52.9*	0.1
O=C(Nc1ccccc1)c1cccc(N2CCN(c3ccccn3)CC2)n1	-14.7	4.0	-15.2	0.1
CCCCN1/C(=C/c2ccc3ccccc3[n+]2CC)Sc2cc(NC(C)=O)ccc21	17.6	0.5	16.2	-0.2
COc1ccc2ccccc2c1/C=C1/SC(=S)NC1=O	0.9	-0.7	2.4	0.0
Nc1ccc2cc(S(=O)(=O)O)cc(O)c2c1	77.1*	-0.5	-2.1	-1.9
Cc1cccc(-c2nc3scc(CCNC(=O)Cc4ccc(F)cc4)n3n2)c1	15.0	0.0	10.5	-0.1
Cc1cc(/C=C2\C(=O)NC(=O)N(c3cccc(F)c3)C2=O)c(C)n1C	55.0*	0.9	0.8	0.0
CCc1cccc2c1N=C/C2=C\c1c(O)n(Cc2ccccc2)c(=O)[nH]c1=O	3.2	-2.1	-8.9	-0.5
O=C(CN1C(=O)/C(=C\c2ccccc2Br)Oc2ccccc21)NC1CCCC1	8.2	0.5	57.2*	0.1
CN(Cc1ccccc1)C(=O)CSc1nc2cc(C(=O)NCC3CCCO3)ccc2c(=O)n1Cc1ccco1 (stereo unspecified)	-5.2	1.1	37.7*	0.0
CCOc1ccc(C(=O)O/N=C(\N)c2ccccn2)cc1	2.6	-7.4	91.5*	0.0
Clc1ccc(-n2ncc3c(N4CCOCC4)ncnc32)cc1	-8.6	-0.3	79.5*	-0.1
Cc1cc(/C=C\c2nc(O)c([N+](=O)[O-])c(=O)[nH]2)c(C)n1-c1ccc(C(=O)O)cc1	62.8*	0.4	9.7	-0.4
Cc1ccc(N(CC(=O)NCc2ccccc2C)S(C)(=O)=O)cc1C	7.5	2.2	0.7	-0.1
NC(=O)c1ccc(N=Cc2ccc3ccccc3c2)cc1	-6.9	1.0	9.9	-0.1
COc1ccc(Br)cc1CNC1CCCC1	30.7	-0.7	-9.6	-0.2
CSCCC(NC(=O)C1CCC(C)CC1)C(=O)Nc1ccc2c(c1)OCCO2 (stereo unspecified)	-16.2	-0.6	-11.9	0.0
CCOc1cc(Br)c(/C=C2/NC(=O)NC2=O)cc1OCC	6.6	0.5	44.1*	-0.1
O=C(Nc1cccc(F)c1)c1ccc(C(=O)Nc2cccc(F)c2)cc1	-15.0	1.1	-1.7	-0.1
O=c1cc(-c2ccc(O)c(O)c2)oc2cc(O)c(C3OC(CO)C(O)C(O)C3O)c(O)c12 (stereo unspecified)	73.7*	-1.4	3.4	-0.3
O=C(NCc1ccco1)/C(=C/c1ccc(Cl)cc1)NC(=O)c1ccccc1	2.8	0.2	5.3	0.1
COc1cccc(CCNc2ncnc3sc(C(=O)N4CCC[C@H]4CO)c(C)c23)c1	8.8	4.4	7.5	0.0
OCCN(CCO)CC(O)COc1ccc(C23CC4CC(CC(C4)C2)C3)cc1 (stereo unspecified)	4.0	-0.4	55.9*	0.0
SMILES	MITF inh	GPR151 ag	TEAD-YAP inh	FBW7 act
CCc1ccc(NC(=O)COC(=O)c2cc(=O)c3cc(F)ccc3o2)cc1	-4.5	0.3	-0.5	2.8*
COc1ccccc1N1C(=O)c2ccc(C(=O)Nc3cc([N+](=O)[O-])ccc3O)cc2C1=O	-22.6	-0.8	7.8	2.1*
COc1cccc(C=O)c1OCc1ccc(Br)cc1	-9.0	-2.1	-8.2	0.1
Cc1cc(NC(=O)Cn2nc(C(=O)N3CCOCC3)cc2C)c2ccccc2n1	-20.3	-0.5	-8.4	-0.1
CC(=O)Nc1ccc(Nc2nc(Nc3ccncc3)nc3c2ncn3C2CCCCC2)cc1	4.7	1.2	10.7	0.0
CCN1/C(=C/c2ccc3cc(OC)ccc3[n+]2CC)Sc2ccc(Cl)cc21	2.3	0.5	77.1*	-0.2
Cc1sc2ncnc(NCCc3ccc(S(N)(=O)=O)cc3)c2c1C	-0.5	1.2	36.8*	0.0
Cc1cccc(N(C)S(=O)(=O)c2ccc3c(c2)oc(=O)n3C)c1	13.0	-0.6	46.1*	0.0
